Screening results (PubChem)
TDP1 cell noCPT = qHTS for Inhibitors of human tyrosyl-DNA phosphodiesterase 1 (TDP1): qHTS in cells in absence of CPT. DT40 Tdp1-/- hTDP1 cells, no CPT, ATP luminescence, 48 h. Potency, µM (series often up to 46.2 µM), usual class: inhibitors. 420,000 compounds, 15% hits; note: nearly all actives have a fitted effect of over 55% in size
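Chicken DT40 Tdp1-/- cells complemented with human TDP1, screened without camptothecin (DMSO vehicle only), 400 cells/well. Compounds pin-transferred, cells incubated at 37 °C for at least 48 hr. Growth read as ATP-dependent luminescence (CellTiter-Glo, 30 min at RT).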
BCR signal inh = qHTS Assay to Find Inhibitors of Chronic Active B-Cell Receptor Signaling | Potency, µM (series often up to 46.1 µM), most hits filed as inhibitors | 340,000 compounds, 0.05% hits | ABC-DLBCL IkBa-CBG/CBR reporter, luminescence ratio, 4 h; active = well fitted inhibition curve with a large enough effect in the signal ratio, with a control signal flat, not every such curve was filed as active; inconclusive = small, poorly fitted or top-dose-only effect, or effect the other way, or a change in a side signal; the % refers to the signal ratio
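Compounds up to 46 uM were incubated four hours with TMD8 cells whose green CBG68 luciferase is fused to IkappaBalpha; red CBR luminescence normalised the signal, and concentration-effect curves were fitted to fusion, red and ratio data.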
IL1B secr inh = qHTS for Inhibitors of Inflammasome Signaling: IL-1-beta AlphaLISA Primary Screen; activity change, % at 57.5 µM; AID 743279, 2014; THP-1 LPS/ATP IL-1B secretion, AlphaLISA, 16 h; active compounds read low; 360,000 compounds, 4.7% hits; in the data active = activity change below about -50%; inconclusive = mostly about -30% to -49%
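THP-1 cells pretreated 1 hr with compounds (up to 57.5 uM final), then stimulated with LPS (250 ng/mL final) plus ATP (1.25 mM final); secreted IL-1B measured by AlphaLISA after 16 hr, decreased signal indicating inhibition.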
SW480 rereplic = A quantitative high throughput screen for small molecules that induce DNA re-replication in SW480 colon adenocarcinoma cells; SW480 DNA re-replication, Hoechst DNA content imaging, 48 h; Potency, µM (titrated, usually from 46.1 µM), usual class: activators; 340,000 compounds, 1.8% hits; AID 624297, 2012; note: nearly all actives have a fitted effect of over 55% in size
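Image-based read-out: total Hoechst fluorescence of nuclei (405 nm excitation, 500-530 nm emission), with hits raising the fraction of high-intensity nuclei. SW480 colon cells incubated 48 hr with compounds at 37 C.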
MCF10A rerep = A quantitative high throughput screen for small molecules that induce DNA re-replication in MCF 10a normal breast cells; MCF 10A DNA re-replication, Hoechst nuclear intensity, 48 h; Potency, µM (highest dose often 46.1 µM), usual class: activators; 350,000 compounds, 2.9% hits; AID 624296, 2012; note: nearly all actives have a fitted effect of over 50% in size
TDP1 cell CPT = qHTS for Inhibitors of human tyrosyl-DNA phosphodiesterase 1 (TDP1): qHTS in cells in presence of CPT. AID 686979, 2013. Potency, µM (top dose mostly 46.2 µM), actives largely listed as inhibitors. 420,000 compounds, 12% hits. chicken DT40 Tdp1-/-;hTDP1 cells + 20 nM CPT, ATP luminescence, 48 h; note: nearly all actives have a fitted effect of over 55% in size
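Chicken DT40 Tdp1-/- cells complemented with human TDP1, 400 cells/well, exposed to compounds plus 20 nM camptothecin for at least 48 h at 37 C; viability read as ATP content by CellTiter-Glo luminescence.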
Hits are given with their value; - = inactive; ? = inconclusive; . = no result shown; ! = repeats disagree; [ ] = dose if it differs, or a comment. Shown are actives, neighbours in structure and some others; about 19% of the full set was active somewhere. Unless noted, calls come from the whole dose curve; as a rule, active = well fitted curve in the direction sought with a large enough effect; inconclusive = small, poorly fitted or top-dose-only effect, or another doubt; inactive = no such curve, though single readings can be large; an effect the other way counts as inactive or inconclusive.

SMILES | TDP1 cell noCPT | BCR signal inh | IL1B secr inh | SW480 rereplic | MCF10A rerep | TDP1 cell CPT
CCOc1ccc(C(C)NC(=S)NC2CCCCC2)cc1 (centres undefined) | ? | - | - | ? | - | ?
COC(=O)[C@]12CCCCC=C1N(Cc1ccc(Cl)cc1Cl)C(=O)[C@H](CC(=O)N1CCOCC1)C2 | ? | . | - | . | . | ?
O=S1(=O)c2ccccc2N(Cc2ccccc2F)c2ccccc21 | - | . | . | . | . | ?
CCOC(=O)N/N=C/c1ccc(OCCSc2ccc(Cl)cc2)c(OC)c1 | 26µM | - | - | - | - | 15µM
Cc1cc(C(=O)CN2C(=O)C(=O)N(Cc3ccccc3)C2=O)c(C)n1-c1ccccc1F | ? | - | - | - | ? | -
CCN(CC)S(=O)(=O)c1ccc(C(=O)Nc2cccc(C)c2)cc1 | - | - | ? | - | ? | ?
CCOc1ccc(S(=O)(=O)N2CCCC(C(=O)NCc3cccnc3)C2)cc1 (centres undefined) | ? | - | - | - | - | -
C/C(=N\Nc1ccc(S(N)(=O)=O)cc1[N+](=O)[O-])c1ccc2c(c1)OCO2 | 15µM | ? | - | ? | - | -
Cc1cc(Cl)ccc1NC(=S)NCc1ccc(Cl)cc1 | 23µM | - | - | -[9.22 µM] | ? | ?
Cc1cc(C)cc(OCC(=O)NCC2(N(C)C)CCCCC2)c1 | - | . | . | . | . | -
CCOC(=O)C1CCCN(CCc2ccccc2)C1 (centres undefined) | - | - | - | - | - | -
O=C(Cn1c(=O)oc2ccccc21)Nc1ccccc1C(F)(F)F | 6.5µM | - | - | - | - | ?
CCOC(=O)c1nnc(-c2ccc(C)cc2)nc1Sc1ccc(Cl)cc1 | 8.2µM | ? | - | - | - | 8.2µM
CNC(=O)c1nc(C)n(-c2ccc(Cl)cc2Cl)n1 | ? | - | - | - | - | 11.6µM
N#Cc1ccc(/C=N/NC(=S)Nc2ccc(S(=O)(=O)N3CCOCC3)cc2)cc1 | 21µM | - | - | - | - | ?
CCCCNC(=O)N1CCCN(c2ccc(C#N)cn2)CC1 | - | - | - | - | - | -
CCC(=O)N1CCN(c2ccccc2NC(=O)c2ccc([N+](=O)[O-])o2)CC1 | 18.4µM | - | -54.8 | ? | - | 18.4µM
CS(=O)(=O)N(CC(=O)Nc1ccccc1C(=O)NCc1ccco1)c1ccc2c(c1)OCCO2 | ? | ? | - | ? | ? | 18µM
COC(=O)c1csc(C2OC(CO)C(O)C2O)n1 (centres undefined) | - | . | - | . | . | -
COc1ccc(OC)c(CN2C(=O)CN(S(C)(=O)=O)CC2(C)C(=O)Nc2c(C)cccc2C)c1 (centres undefined) | - | . | - | . | . | -
COc1cccc(C(=O)Nc2ccc3c(cc2=O)[C@@H](NC(C)=O)CCc2cc(OC)c(OC)c(OC)c2-3)c1 | 2.9µM | ? | - | 7.3µM | 5.8µM | 6.5µM
COC(=O)[C@]12CCCCC=C1N(Cc1ccc(Cl)cc1Cl)C(=O)[C@H](CC(=O)NCc1ccc(C)o1)C2 | 16µM | . | - | . | . | ?
O=C(CSc1cccc[n+]1[O-])c1ccc(Cl)s1 | 1.3µM | ? | - | ? | - | 0.73µM
Cc1cc(C)n(-c2nc3ccccc3nc2Nc2ccc(N(C)C)cc2)n1 | - | . | . | . | . | -
COc1ccc(CNC(=O)c2nc(Cn3nc(C)c(Br)c3C)no2)cc1OC | ? | . | . | . | . | -
SMILES | TDP1 cell noCPT | BCR signal inh | IL1B secr inh | SW480 rereplic | MCF10A rerep | TDP1 cell CPT
CC(C)CNC(=O)c1cccc2c(-c3cccnc3)coc12 | - | . | - | . | . | -
CC(=O)Nc1ccc(N=C(C2=C(O)c3ccccc3C2=O)c2ccccc2)cc1 | ? | ? | - | - | - | 3.3µM
Cc1ccc2c(C)nc(Nc3nc(CSc4nc5ccccc5s4)cc(=O)[nH]3)nc2c1 | 5.2µM | . | - | - | - | ?
O=C(COC(=O)/C=C/c1cccc(F)c1)NC(=O)NCc1ccccc1 | ? | - | - | - | - | -
CCN(CC)c1ccc(/C=N/n2nnnc2N)c(O)c1 | 16.4µM | - | - | ? | ? | 14.6µM
O=C(Nc1nc2c(F)cc(F)cc2s1)c1ccc(S(=O)(=O)N2CCc3ccccc32)cc1 | ? | . | . | . | . | 25.9µM
O=C(NNC(=O)c1cccs1)c1ccncc1 | - | ? | - | - | - | -
Cc1ccc(OCCC(=O)OCC(=O)NC2CCS(=O)(=O)C2)cc1 (centres undefined) | - | - | - | - | - | -
O=C(Nc1cccc(S(=O)(=O)NC2=NCCC2)c1)c1cn(-c2ccccc2)nc1-c1ccc(F)cc1 | 2.6µM | ? | ? | - | - | 3.7µM
COc1ccc(C(CNC(=O)C(C)Oc2ccc(Br)cc2)N2CCCCC2)cc1 (centres undefined) | 21µM | ? | - | - | - | 18µM
O=C1[C@@H]2Cc3c([nH]c4ccccc34)C(c3ccccc3)N2C(=O)CN1C1CC1 (some centres undefined) | ? | - | ? | ? | - | ?
CCNC(=S)N/N=C/c1cccc(/C=N/NC(=S)NCC)c1 | - | - | - | - | - | -
COc1ccc2[nH]cc(CCNc3ncncc3-c3ccccc3CN(C)C)c2c1 | - | . | . | . | . | -
CCN(CC)C(=O)c1sc2c(c1C)c(=O)n(-c1ccc(C)c(C)c1)c(=O)n2Cc1cc(=O)n2ccccc2n1 | - | - | . | . | . | -
O=C(NCc1ccc(F)cc1)C(=O)NCC(c1ccco1)S(=O)(=O)c1cccs1 (centres undefined) | ? | - | . | . | . | ?
CC(C)N(C(=O)[C@H]1C[C@H](CC(=O)NCC23CC4CC(CC(C4)C2)C3)C(=O)N2CCc3c([nH]c4cc(CCC(=O)N(C)C)ccc34)[C@]12C)C(C)C | 7.3µM | - | - | - | ? | 6.5µM
CCOc1ccccc1N(CC(=O)Nc1cc(OC)ccc1OC)S(=O)(=O)c1ccccc1 | ? | ? | - | - | ? | ?
O=C(NNc1ncnc2ccccc12)c1cccc(Cl)c1 | - | ? | - | - | - | ?
